The record followed here is PubChem BioAssay (NCI).

Several values for one entry are separate records, joined by “and”; a condition that tells them apart may be missing. Equal entries are not always repeated. Compounds without any hit were thinned out: in the full panel of roughly 83,000, 20% have a hit.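 Single-concentration screen, 48 h exposure, 96-well plates. Endpoint: percent growth. Below 10 = active.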 Values without a mark were called inactive. Activity calls are given as the source filed them.

Test systems include SR leukemia; RPMI-8226 leukemia; OVCAR-8 ovarian; OVCAR-5 ovarian; OVCAR-4 ovarian; SK-OV-3 ovarian; IGROV1 ovarian; OVCAR-3 ovarian; HS 578T breast; NCI/ADR-RES ovarian.
Common to all, as to test: NCI-60 one-dose screen, 48 h (100 = growth as untreated, 0 = no growth, -100 = all killed)
Conditions in all cases: 10 µM unless noted

With `CC(=O)Oc1ccc(C(c2ccc(OC(C)=O)cc2)c2ccccn2)cc1`, the growth is 95.1% and 98% in the assay on SR leukemia; 82.9% and 104% with RPMI-8226 leukemia; 48.7% with OVCAR-8 ovarian; 109% and 27% with OVCAR-5 ovarian; -9.93% (active) and -15.5% (active) in the assay on OVCAR-4 ovarian; 119% with SK-OV-3 ovarian. Besides, the growth is 69% and 79.3% with IGROV1 ovarian; 61.3% and 71% in the assay on OVCAR-3 ovarian; 31.2% in the assay with HS 578T breast; 49.9% and 34.3% with NCI/ADR-RES ovarian.

Turning to `C/C=C(/C(=O)NC(N)=O)C(C)C`, the growth in the assay on SR leukemia is 88.7%; in the assay on RPMI-8226 leukemia it was 113%; in the assay with OVCAR-8 ovarian, 96.2%; in the assay with OVCAR-5 ovarian, 116%; in the assay with OVCAR-4 ovarian, 119%; with SK-OV-3 ovarian it was 99.4%. Also, the growth was 114% in the assay with IGROV1 ovarian, 104% in the assay on OVCAR-3 ovarian, 107% in the assay with HS 578T breast and 107% in the assay with NCI/ADR-RES ovarian.

On to `N#Cc1c(N)nc2c(c(-c3ccc(Cl)cc3)nn2-c2ccccc2)c1C#N`, for which the growth is 104% [100 µM] in the assay with SR leukemia; 108% [100 µM] in the assay with RPMI-8226 leukemia; 99.8% [100 µM] with OVCAR-8 ovarian; 123% [100 µM] with OVCAR-5 ovarian; 111% [100 µM] with OVCAR-4 ovarian; 94.8% [100 µM] with SK-OV-3 ovarian. The growth with IGROV1 ovarian is 99.2% [100 µM]; in the assay with OVCAR-3 ovarian it was 122% [100 µM]; in the assay with HS 578T breast it was 83.9% [100 µM]; in the assay with NCI/ADR-RES ovarian, 101% [100 µM].

With `N#CC(=S)Nc1ccc(Cl)c(Cl)c1`, the growth in the assay on SR leukemia is 9.44% (active); with RPMI-8226 leukemia, 19.7%; in the assay on OVCAR-8 ovarian it was 10.1%; with OVCAR-5 ovarian it was 11%; in the assay on OVCAR-4 ovarian, 22.6%; in the assay on SK-OV-3 ovarian it was 7.19% (active). Further, the growth with IGROV1 ovarian was 19.5%; with OVCAR-3 ovarian it was 7.39% (active); with HS 578T breast, -7.34% (active); in the assay on NCI/ADR-RES ovarian, 7.44% (active).

`NNC(=O)Nc1ccccc1`: the growth in the assay on SR leukemia is 96.5%; in the assay on RPMI-8226 leukemia it was 106%; with OVCAR-8 ovarian, 109%; in the assay on OVCAR-5 ovarian, 102%; with OVCAR-4 ovarian it was 104%; with SK-OV-3 ovarian, 105%. Further, the growth in the assay with IGROV1 ovarian is 102%; in the assay with OVCAR-3 ovarian it was 105%; with HS 578T breast, 105%; with NCI/ADR-RES ovarian, 105%.

As for `CSc1nc(N)c(N)c(N)n1`, the growth in the assay on SR leukemia is 90.8%; in the assay on RPMI-8226 leukemia, 102%; with OVCAR-8 ovarian it was 103%; in the assay with OVCAR-5 ovarian, 120%; in the assay on OVCAR-4 ovarian, 103%; in the assay on SK-OV-3 ovarian it was 81.3%. Besides, the growth in the assay with IGROV1 ovarian is 108%; in the assay on OVCAR-3 ovarian it was 113%; with HS 578T breast it was 111%; with NCI/ADR-RES ovarian, 110%.

Regarding `Clc1ccc2sc(-c3ccccc3)nc2c1`, the growth is 83.1% in the assay on SR leukemia; 97% with RPMI-8226 leukemia; 87.9% in the assay with OVCAR-8 ovarian; 120% in the assay with OVCAR-5 ovarian; 81.5% in the assay on OVCAR-4 ovarian; 83.6% with SK-OV-3 ovarian. Further, the growth in the assay on IGROV1 ovarian was 101%; in the assay on OVCAR-3 ovarian it was 98.6%; with HS 578T breast, 68.7%; in the assay on NCI/ADR-RES ovarian it was 100%.

With `COc1ccc([N+](=O)[O-])cc1OC`, the growth in the assay with SR leukemia was 89.4% and 108%; in the assay on RPMI-8226 leukemia it was 106%; in the assay with OVCAR-8 ovarian it was 89.6% and 94.5%; in the assay with OVCAR-5 ovarian it was 101% and 98.3%; with OVCAR-4 ovarian, 104%; with SK-OV-3 ovarian, 114% and 119%. For the same molecule, the growth is 111% and 109% in the assay with IGROV1 ovarian; 113% and 114% with OVCAR-3 ovarian; 112% and 132% in the assay on HS 578T breast; 102% and 104% in the assay on NCI/ADR-RES ovarian.

As to `OCCS`, the growth was 90.5% in the assay on SR leukemia; 104% with RPMI-8226 leukemia; 103% in the assay on OVCAR-8 ovarian; 104% in the assay on OVCAR-5 ovarian; 101% with OVCAR-4 ovarian; 101% in the assay on SK-OV-3 ovarian. Further, the growth in the assay with IGROV1 ovarian was 110%; in the assay on OVCAR-3 ovarian, 105%; in the assay with HS 578T breast it was 106%; with NCI/ADR-RES ovarian, 102%.

In the case of `CS(=O)(=O)OCC1NC(=O)C(COS(C)(=O)=O)NC1=O` (stereo not given), the growth is 104% and 125% in the assay on SR leukemia; 82.7% and 90% in the assay with RPMI-8226 leukemia; 87.5% and 107% in the assay with OVCAR-8 ovarian; 106% and 124% in the assay with OVCAR-5 ovarian; 79.8% and 87% in the assay on OVCAR-4 ovarian; 107% and 120% in the assay on SK-OV-3 ovarian. The growth with IGROV1 ovarian is 63.4% and 57.5%; in the assay with OVCAR-3 ovarian, 122% and 94.8%; in the assay with HS 578T breast, 193% and 106%; in the assay with NCI/ADR-RES ovarian, 103% and 97.8%.

On to `CN(C)C(=N)N=C(N)N`, for which the growth is 133% in the assay with SR leukemia; 92.2% in the assay on RPMI-8226 leukemia; 105% in the assay with OVCAR-8 ovarian; 115% and 114% in the assay on OVCAR-5 ovarian; 96.3% and 112% with OVCAR-4 ovarian; 106% and 110% in the assay on SK-OV-3 ovarian. Moreover, the growth with IGROV1 ovarian is 98.7% and 128%; with OVCAR-3 ovarian it was 118% and 113%; in the assay with HS 578T breast, 144%; in the assay with NCI/ADR-RES ovarian it was 105% and 111%.

Consider `O=C(O)C(Cc1ccc(OS(=O)(=O)Cc2ccccc2)cc1)NS(=O)(=O)Cc1ccccc1` (stereo not given), for which the growth was 100% and 85.8% in the assay on SR leukemia; 110% and 102% in the assay with RPMI-8226 leukemia; 105% with OVCAR-8 ovarian; 123% and 112% with OVCAR-5 ovarian; 99.8% and 109% in the assay with OVCAR-4 ovarian; 112% and 120% in the assay on SK-OV-3 ovarian. Also, the growth was 106% and 121% in the assay with IGROV1 ovarian; 111% and 109% with OVCAR-3 ovarian; 106% in the assay with HS 578T breast; 105% and 112% in the assay on NCI/ADR-RES ovarian.
